In PubChem BioAssay AID1159580 (chemical genetic matrix, 2015):
Hit rate of the full screen: of about 5,500 compounds, about 2,000 (36%) were called active. Not shown: some 18% with an inconclusive outcome. No stated cut-off is given here; in the data, active means normalized growth mostly below about 0.91 (no sharp cut-off); inconclusive means no clear call, values can overlap the other calls; inactive means mostly above about 0.92. The list shows a part of the results.

Test: chemical genetic growth profiling, strain panel (AID 1159580);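 further: tested at 20 µM; growth read once vehicle control cultures reached saturation at 30 °C; 1 = growth at the plate median or of vehicle wells; lower values mean less growth of the strain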
Conditions: growth OD
[1] = S. cerevisiae deletion strains, locus YAL013W, strain DEP1, active compounds read low
[2] = S. cerevisiae deletion strains, locus YBR021W, strain FUR4, active compounds read low
[3] = S. cerevisiae deletion strains, locus YBR229C, strain ROT2, active compounds read low
[4] = S. cerevisiae deletion strains, locus YCL029C, strain bik1, active compounds read low
[5] = S. cerevisiae deletion strains, locus YDL035C, strain GPR1, active compounds read low
[6] = S. cerevisiae deletion strains, locus YDL074C, strain BRE1, active compounds read low
[7] = S. cerevisiae deletion strains, locus YDL101C, strain DUN1, active compounds read low
[8] = S. cerevisiae deletion strains, locus YDL134C, strain PPH21, active compounds read low
[9] = S. cerevisiae deletion strains, locus YDL192W, strain arf1, active compounds read low
[10] = S. cerevisiae deletion strains, locus YDR101C, strain arx1, active compounds read low
[11] = S. cerevisiae deletion strains, locus YDR162C, strain NBP2, active compounds read low
[12] = S. cerevisiae deletion strains, locus YDR318W, strain mcm21, active compounds read low
[13] = S. cerevisiae deletion strains, locus YDR388W, active compounds read low
[14] = S. cerevisiae deletion strains, locus YDR502C, strain sam2, active compounds read low
[15] = S. cerevisiae deletion strains, locus YEL061C, strain CIN8, active compounds read low
[16] = S. cerevisiae deletion strains, locus YER110C, active compounds read low
[17] = S. cerevisiae deletion strains, locus YER155C, strain BEM2, active compounds read low
[18] = S. cerevisiae deletion strains, locus YER167W, strain BCK2, active compounds read low
[19] = S. cerevisiae deletion strains, locus YGL078C, strain dbp3, active compounds read low
[20] = S. cerevisiae deletion strains, locus YGL086W, strain mad1, active compounds read low
[21] = S. cerevisiae deletion strains, locus YGL248W, strain PDE1, active compounds read low
[22] = S. cerevisiae deletion strains, locus YGR078C, strain PAC10, active compounds read low
[23] = S. cerevisiae deletion strains, locus YGR135W, strain pre9, active compounds read low
[24] = S. cerevisiae deletion strains, locus YGR229C, strain SMI1, active compounds read low
[25] = S. cerevisiae deletion strains, locus YGR252W, strain gcn5, active compounds read low
[26] = S. cerevisiae deletion strains, locus YHR030C, strain SLT2, active compounds read low
[27] = S. cerevisiae deletion strains, locus YHR079C, strain IRE1 (second series), active compounds read low
[28] = S. cerevisiae deletion strains, locus YHR094C, strain hxt1, active compounds read low
[29] = S. cerevisiae deletion strains, locus YHR129C, strain ARP1, active compounds read low
[30] = S. cerevisiae deletion strains, locus YHR200W, strain rpn10, active compounds read low
[31] = S. cerevisiae deletion strains, locus YIL066C, strain RNR3, active compounds read low
[32] = S. cerevisiae deletion strains, locus YIL073C, strain SPO22, active compounds read low
[33] = S. cerevisiae deletion strains, locus YIL125W, strain kgd1, active compounds read low
[34] = S. cerevisiae deletion strains, locus YIR030C, strain dcg1, active compounds read low
[35] = S. cerevisiae deletion strains, locus YJL095W, strain BCK1, active compounds read low
[36] = S. cerevisiae deletion strains, locus YJL134W, strain LCB3, active compounds read low
[37] = S. cerevisiae deletion strains, locus YJL168C, strain set2, active compounds read low
[38] = S. cerevisiae deletion strains, locus YJL187C, strain SWE1 (second series), active compounds read low
[39] = S. cerevisiae deletion strains, locus YJR043C, strain POL32, active compounds read low
[40] = S. cerevisiae deletion strains, locus YJR075W, strain HOC1, active compounds read low
[41] = S. cerevisiae deletion strains, locus YKL009W, strain mrt4, active compounds read low
[42] = S. cerevisiae deletion strains, locus YKL068W, active compounds read low
[43] = S. cerevisiae deletion strains, locus YKL085W, strain MDH1 (second series), active compounds read low
[44] = S. cerevisiae deletion strains, locus YKL085W, strain MDH1, active compounds read low
[45] = S. cerevisiae deletion strains, locus YKL190W, strain CNB1, active compounds read low
[46] = S. cerevisiae deletion strains, locus YKR001C, strain vps1, active compounds read low
[47] = S. cerevisiae deletion strains, locus YLR039C, strain RIC1, active compounds read low
[48] = S. cerevisiae deletion strains, locus YLR058C, strain SHM2, active compounds read low
[49] = S. cerevisiae deletion strains, locus YLR102C, strain apc9, active compounds read low
[50] = S. cerevisiae deletion strains, locus YLR262C, strain YPT6, active compounds read low
[51] = S. cerevisiae deletion strains, locus YLR268W, strain sec22, active compounds read low
[52] = S. cerevisiae deletion strains, locus YLR330W, strain CHS5, active compounds read low
[53] = S. cerevisiae deletion strains, locus YLR342W, strain FKS1 (second series), active compounds read low
[54] = S. cerevisiae deletion strains, locus YLR371W, strain rom2, active compounds read low
[55] = S. cerevisiae deletion strains, locus YLR418C, strain cdc73, active compounds read low
[56] = S. cerevisiae deletion strains, locus YML016C, strain PPZ1, active compounds read low
[57] = S. cerevisiae deletion strains, locus YML032C, strain rad52, active compounds read low
[58] = S. cerevisiae deletion strains, locus YML124C, strain tub3, active compounds read low
[59] = S. cerevisiae deletion strains, locus YMR078C, strain ctf18, active compounds read low
[60] = S. cerevisiae deletion strains, locus YMR223W, strain ubp8, active compounds read low
[61] = S. cerevisiae deletion strains, locus YMR263W, strain SAP30, active compounds read low
[62] = S. cerevisiae deletion strains, locus YMR307W, strain GAS1, active compounds read low
[63] = S. cerevisiae deletion strains, locus YNL067W, strain RPL9B, active compounds read low
[64] = S. cerevisiae deletion strains, locus YNL153C, strain GIM3, active compounds read low
[65] = S. cerevisiae deletion strains, locus YNL233W, strain BNI4, active compounds read low
[66] = S. cerevisiae deletion strains, locus YNL250W, strain rad50, active compounds read low
[67] = S. cerevisiae deletion strains, locus YNL271C, strain bni1, active compounds read low
[68] = S. cerevisiae deletion strains, locus YNL298W, strain CLA4, active compounds read low
[69] = S. cerevisiae deletion strains, locus YNL307C, strain MCK1, active compounds read low
[70] = S. cerevisiae deletion strains, locus YNR052C, strain pop2, active compounds read low
[71] = S. cerevisiae deletion strains, locus YOL006C, strain TOP1, active compounds read low
[72] = S. cerevisiae deletion strains, locus YOL012C, strain htz1
[73] = S. cerevisiae deletion strains, locus YOL147C, strain pex11, active compounds read low
[74] = S. cerevisiae deletion strains, locus YOR061W, strain CKA2, active compounds read low
[75] = S. cerevisiae deletion strains, locus YOR069W, strain VPS5, active compounds read low
[76] = S. cerevisiae deletion strains, locus YOR136W, strain idh2, active compounds read low
[77] = S. cerevisiae deletion strains, locus YOR144C, strain elg1, active compounds read low
[78] = S. cerevisiae deletion strains, locus YOR184W, strain ser1, active compounds read low
[79] = S. cerevisiae deletion strains, locus YOR316C, strain cot1, active compounds read low
[80] = S. cerevisiae deletion strains, locus YPL055C, strain LGE1, active compounds read low
[81] = S. cerevisiae deletion strains, locus YPR119W, strain clb2, active compounds read low
[82] = S. cerevisiae deletion strains, locus YPR141C, strain kar3, active compounds read low
[83] = S. cerevisiae deletion strains, locus YPR163C, strain tif3, active compounds read low
[84] = S. cerevisiae deletion strains, locus YPR167C, strain met16, active compounds read low
[85] = S. cerevisiae deletion strains, strain wtn01, active compounds read low
[86] = S. cerevisiae strains, strain wild type, active compounds read low

Measured: normalized growth

CCC(=O)c1ccc2c(c1)N(CC(C)N(C)C)c1ccccc1S2 (configuration not stated)
inactive: [1] 0.983 | [2] 0.88 | [3] 0.994 | [4] 1.02 | [5] 0.979 | [6] 0.95 | [7] 0.986 | [8] 0.96 | S. cerevisiae deletion strains, locus YDL185W, strain tfp1, active compounds read low 0.995 | [9] 1.01 | [10] 1.01 | [11] 0.988 | [12] 0.994 | [13] 1 | [14] 0.986 | [15] 0.998 | [16] 1.02 | [17] 0.989 | [18] 0.998 | [19] 1.01 | [20] 0.99 | [21] 0.966 | [22] 0.992 | [23] 0.97 | [24] 0.949 | [25] 0.806 | [26] 0.997 | [27] 1.01 | [28] 1.02 | [29] 0.993 | [30] 1 | [31] 0.985 | [32] 1.01 | [33] 1.01 | [34] 1.01 | [35] 0.889 | [36] 0.996 | [37] 1 | [38] 0.99 | [39] 0.96 | [40] 0.99 | [41] 0.999 | [42] 0.999 | [43] 0.999 | [44] 0.999 | [45] 0.99 | [46] 0.967 | [47] 1.3 | [48] 0.985 | [49] 1.02 | [50] 1.35 | [51] 0.986 | [52] 0.996 | [53] 0.921 | [54] 1.03 | [55] 0.9 | [56] 0.994 | [57] 0.982 | [58] 1.01 | [59] 1.01 | [60] 0.963 | [61] 0.973 | [62] 1.01 | [63] 0.99 | [64] 0.98 | [65] 0.951 | [66] 1.01 | [67] 1.01 | [68] 1.01 | [69] 0.996 | [70] 1 | [71] 0.852 | [72] 0.881 | [73] 1.01 | [74] 0.999 | [75] 0.996 | [76] 1 | [77] 1.01 | [78] 1.01 | [79] 1.02 | [80] 0.949 | [81] 1.01 | [82] 1.01 | [83] 1 | [84] 1.02 | [85] 0.99 | [86] 0.991

CC(CN1c2ccccc2Sc2cccnc21)N(C)C (configuration not stated)
inactive: [1] 1.02 | [2] 0.987 | [3] 1.02 | [4] 0.988 | [5] 1.02 | [6] 1.04 | [7] 1.03 | [8] 1.01 | [9] 0.993 | [10] 0.979 | S. cerevisiae deletion strains, locus YDR150W, strain NUM1, active compounds read low 1.02 | [11] 1.04 | [12] 0.983 | [13] 0.994 | [14] 1.01 | [15] 1.02 | [16] 0.978 | [17] 1.01 | [18] 1.02 | [19] 0.988 | [20] 0.992 | [21] 1.02 | [22] 1.02 | [23] 1.01 | [24] 1.05 | [25] 0.956 | [26] 1.01 | [27] 0.999 | [28] 1 | [29] 1 | [30] 0.995 | [31] 1.01 | [32] 0.999 | [33] 0.999 | [34] 0.992 | [35] 1.01 | [36] 1.05 | [37] 0.998 | [38] 1.02 | [39] 1.01 | [40] 1.02 | [41] 1 | [42] 1 | [43] 0.995 | [44] 0.995 | [45] 1.03 | [46] 0.999 | [47] 1.06 | [48] 1.01 | [49] 0.991 | [50] 1.15 | [51] 0.998 | [52] 1.01 | [53] 1.03 | [54] 0.995 | [55] 1.04 | [56] 1.02 | [57] 0.989 | [58] 0.998 | [59] 0.999 | [60] 0.995 | [61] 1.03 | [62] 1.06 | [63] 1.02 | S. cerevisiae deletion strains, locus YNL128W, strain TEP1, active compounds read low 1.02 | [64] 1.03 | [65] 1.01 | [66] 0.992 | [67] 1.01 | [68] 0.988 | [69] 0.991 | S. cerevisiae deletion strains, locus YNL322C, strain KRE1, active compounds read low 1.01 | [70] 0.994 | [71] 1.03 | [72] 0.957 | [73] 0.991 | [74] 1.02 | [75] 1 | [76] 0.979 | [77] 0.999 | [78] 0.985 | [79] 0.997 | [80] 1.04 | S. cerevisiae deletion strains, locus YPL241C, strain CIN2, active compounds read low 1 | [81] 0.995 | [82] 0.997 | [83] 1 | [84] 1 | [85] 1.01 | [86] 1.01
